From PubChem BioAssay AID1531 (NMMLSC, 2009)
About 3,300 (1.1%) of roughly 290,000 compounds were called active. For the sample, actives were picked, then their nearest neighbours and some compounds at random. Values without a mark were called inactive. Cut-off read from the data, not from the text of the source: active = binding response below about 67% or above about 130%; inconclusive = no clear call, values can overlap the other calls; inactive = in between.

These molecules were tested against Mitogen-activated protein kinase kinase kinase 2 (Homo sapiens) (UniProt Q9Y2U5) (assay: wildtype MEKK2 PB1-MEK5 interaction, increase or decrease – biochemical, multiplex bead flow cytometry, Alexa488-MEK5, primary screen (AID 1531)). Conditions: Alexa488-MEK5 binding to MEKK2 WT, at 10 µM, actives lie on both sides.
`COc1ccc(CN2CC[C@H]3C=CC[C@@H](C(=O)N4CCOCC4)[C@H]3C2=O)cc1OC` was tested, and the binding response (% of control) was 99%.
`COC(=O)CCCC1=CC2=CC(=O)C(C)(OC(=O)c3cccs3)C(=O)C2=CN1CC1CC1` (stereo not drawn) showed a binding response (% of control) of 87%.
For `COc1ccc(N2CCN(C(=O)C3CCN(C(=O)c4ccccc4Cl)CC3)CC2)cc1`, the binding response (% of control) was 97%.
Work on `COC(C[C@@H]1O[C@@H]1C(=O)[C@@H](C)OCc1ccccc1)OC` yielded a binding response (% of control) of 97%.
For `COc1ccccc1/C=N/Nc1nc(C)c(C(C)=O)s1`, the binding response (% of control) was 95%.
Work on `COC(=O)c1c(C)cc(O)c(C)c1O` yielded a binding response (% of control) of 104%.
For `CN(CC(=O)Nc1cccc(F)c1)CC(=O)Nc1cccc([N+](=O)[O-])c1`, the binding response (% of control) was 691% (active).
`c1ccc2cc(OCCN3CCCC3)ccc2c1` gave a binding response (% of control) of 102%.
In the case of `C=CCC1(C(=O)N(C)Cc2ccccc2)CCN(C(=O)OC(C)(C)C)CC1`, the binding response (% of control) is reported as 94%.
With `Cc1cccc(NC(=O)Nc2cccc(Oc3c(F)c(F)c(F)c(F)c3F)c2)c1` the binding response (% of control) was 235% (active).
`COc1cc2c(cc1OC)C(c1ccccc1Br)NC(=O)C2` (stereo not drawn) showed a binding response (% of control) of 103%.
In the case of `COc1ccc(-c2[nH]ncc2CN(C)Cc2cccnc2)c(F)c1`, the binding response (% of control) is reported as 102%.
With `NC(=O)c1oc2ccccc2c1NC(=O)CS(=O)(=O)c1ccccc1` the binding response (% of control) was 106%.
With `CC(C)(C)NC(=O)NC(=O)COC(=O)C1c2ccccc2Oc2ccccc21` the binding response (% of control) was 100%.
With `O=C(COc1ccc([N+](=O)[O-])cc1)Nc1ccc(N2CCCC2)cc1` the binding response (% of control) was 103%.
Molecule `Cc1cc(C)c(NC(=O)c2oc3ccccc3c2COc2ccccc2)c(C)c1` has a binding response (% of control) of 100%.
With `CC1CCCN(c2ccc(C(=O)NCCc3ccccc3)cn2)C1` (stereo not drawn) the binding response (% of control) was 97%.
In the case of `CCCC1=Nc2cc(C(=O)NCCN3CCCC3)ccc2Sc2ccccc21`, the binding response (% of control) is reported as 142% (active).
For `O=C(Nc1ccccc1Cl)NC1(C(=O)N2CCOCC2)CCCCC1`, the binding response (% of control) was 96%.
`CCn1cc(CN2CCC(n3nccc3NC(=O)CCCc3ccccc3)CC2)c(C)n1` showed a binding response (% of control) of 108%.
`CCOc1ccc(CC(=O)NC2CCN(Cc3ccccc3)CC2)cc1` was tested, and the binding response (% of control) was 108%.
`C[C@H]1CCC(=O)N([C@H](CSc2ccccc2)Cc2ccccc2)CC1` was tested, and the binding response (% of control) was 161% (active).
`COc1ccc(C2=NN(C(=O)c3ccccc3C(=O)O)C(c3ccccc3O)C2)cc1` (stereo not drawn) showed a binding response (% of control) of 100%.
Work on `COc1ccc(C2CC(c3cccs3)=NN2C(=O)CCC(=O)O)cc1OC` (stereo not drawn) yielded a binding response (% of control) of 108%.
In the case of `CC1CC(C)CN(S(=O)(=O)c2cccc3nonc23)C1` (stereo not drawn), the binding response (% of control) is reported as 109%.
Work on `CCN1CCN(CCCCOc2ccccc2F)CC1` yielded a binding response (% of control) of 98%.
With `COC(=O)CCCC1=CC2=CC(=O)C(C)(OC(=O)c3cccs3)C(=O)C2=CN1c1cccc(C#N)c1` (stereo not drawn) the binding response (% of control) was 96%.
`Cc1c(NC(=O)CSc2nnnn2-c2ccc(C(=O)O)cc2)c(=O)n(-c2ccccc2)n1C` was tested, and the binding response (% of control) was -12% (active).
`O=C(Nc1nnc(C2CC2)s1)c1cc(Cl)sc1Cl` gave a binding response (% of control) of 102%.
`Cc1ccc(-n2ncc3c2CC(C)(C)CC3NC(=O)Cc2c(C)noc2C)cc1` (stereo not drawn) was tested, and the binding response (% of control) was 100%.
Molecule `O=C(COc1cc2oc(=O)c3c(c2cc1Cl)CCC3)NCCCN1CCOCC1` has a binding response (% of control) of 100%.
For `Cc1ccc2c(c1)C1CN(C)CCC1N2S(=O)(=O)c1ccc(Oc2ccc([N+](=O)[O-])cc2)cc1` (stereo not drawn), the binding response (% of control) was 201% (active).
In the case of `O=C(Cc1csc(Nc2nc(=S)[nH]c3ccccc23)n1)NCCCN1CCN(c2cccc(Cl)c2)CC1`, the binding response (% of control) is reported as 150% (active).
